The nature of assay [1]: Tanguay_ZF_120hpf_PE_legacy: (Legacy) Oregon State University Tanguay Lab 120 Hour Post-fertilization zebrafish Assay for Pericardial Edema (AID 2283640).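 On AC50: potency for increased incidence of pericardial edema versus DMSO baseline.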 In a few lines: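 Zebrafish larvae are exposed from early development to 120 hpf at 28C, with 0.64% DMSO final. Each surviving larva receives a yes/no pericardial edema call by brightfield imaging, analysed relative to the DMSO baseline.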

Assay [2] can be described thus: Tanguay_ZF_120hpf_BRAI_legacy: (Legacy) Oregon State University Tanguay Lab 120 Hour Post-fertilization zebrafish Assay for Brain Malformation (AID 2283641). The procedure, abridged:
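Static exposure of staged wild-type embryos until 120 hpf, kept at 28C with light excluded and final DMSO of 0.64% (vol/vol). Presence or absence of brain malformation was noted under brightfield; mortality precluded scoring.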

A short description of assay [3]: Tanguay_ZF_120hpf_SOMI_legacy: (Legacy) Oregon State University Tanguay Lab 120 Hour Post-fertilization zebrafish Assay for Somite Malformation (AID 2283647). In a few lines: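 Somitogenesis defects are recorded as binary calls in whole larvae at 120 hpf after continuous static chemical exposure starting at 6 hpf in dechorionated 5D embryos. DMSO serves as negative control and baseline.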

The nature of assay [4]: Tanguay_ZF_120hpf_PFIN_legacy: (Legacy) Oregon State University Tanguay Lab 120 Hour Post-fertilization zebrafish Assay for Pectoral Fin Malformation (AID 2283648).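 Further: each larva judged yes or no for fin defect by brightfield with dead larvae skipped.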 The procedure, abridged:
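Pectoral fin malformation was recorded as a binary endpoint at 120 hpf in wild-type Tropical 5D larvae, which had been dechorionated and exposed statically from 6 hpf at 28C in 0.64% DMSO. Dead embryos were excluded.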

Assay [5] in a line: Tanguay_ZF_120hpf_CFIN_legacy: (Legacy) Oregon State University Tanguay Lab 120 Hour Post-fertilization zebrafish Assay for Caudal Fin Malformation (AID 2283649). In a few lines:
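Single dechorionated 5D wild-type embryos are dosed at 6 hpf (final DMSO 0.64%) and held statically at 28C. Caudal fin malformation is recorded as present or absent at 120 hpf under brightfield, excluding dead embryos.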

Assay [6] is described as follows: Tanguay_ZF_120hpf_PIG_legacy: (Legacy) Oregon State University Tanguay Lab 120 Hour Post-fertilization zebrafish Assay for Pigmentation Malformation (AID 2283650). In a few lines:
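Pigment malformation recorded as a binary call at 120 hpf in zebrafish (Tropical 5D) exposed singly from 6 hpf after pronase dechorionation. Static, sealed, 28C exposure, 0.64% DMSO; mortality excludes scoring; positive-direction fit against DMSO.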

The nature of assay [7]: Tanguay_ZF_120hpf_CIRC_legacy: (Legacy) Oregon State University Tanguay Lab 120 Hour Post-fertilization zebrafish Assay for Circulatory Malformation (AID 2283651). In a few lines:
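Embryos are dechorionated at 4 hpf, plated one per well at 6 hpf, then held under static exposure at 28C until 120 hpf. Malformations are recorded as binary calls; mortality excludes other endpoints.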

Assay [8] in a line: Tanguay_ZF_120hpf_SWIM_legacy: (Legacy) Oregon State University Tanguay Lab 120 Hour Post-fertilization zebrafish Assay for Swim Bladder Malformation (AID 2283654).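 Further: swim bladder malformation in each larva scored yes or no under brightfield.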 The procedure, abridged:
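Scoring is binary for swim bladder defects at 120 hpf, by brightfield inspection of zebrafish larvae. Embryos were exposed singly from 6 hpf after pronase dechorionation, at 28C with 0.64% DMSO; mortality excluded scoring.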

Assay [9] is described as follows: Tanguay_ZF_120hpf_TRUN_legacy: (Legacy) Oregon State University Tanguay Lab 120 Hour Post-fertilization zebrafish Assay for Truncated Body (AID 2283655). In a few lines: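 Single dechorionated zebrafish embryos received test chemical from 6 hpf in 0.64% DMSO, kept at 28C. At 120 hpf, brightfield inspection noted any truncated body.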
Read-out in assay [10]: kallikrein-3 (KLK3), KLK3 (gene 354)
Put plainly: LTEA_HepaRG_KLK3: Life Technologies and Expression Analysis (LTEA) Assay for kallikrein-3 (KLK3) using HepaRG (AID 2283652; active means hit-call score of the fitted dose curve at least 0.9, where 1 is the maximum; inactive means score below 0.9). The following applies: mRNA level, 48 h; actives raise or lower the signal. In a few lines: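 KLK3 transcript levels were measured by TaqMan qRT-PCR with normalisation to three housekeeping genes. HepaRG cultures received chemicals for 48 h at up to 100 uM (half-log, 8 points, 0.5% DMSO vehicle), fitted in both directions against DMSO.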

Structures are written as SMILES. Records with an inconclusive call do not appear. Activity calls are given as the source filed them. How the source made its calls, unless noted: active means hit-call score of the fitted dose curve at least 0.9, where 1 is the maximum; inconclusive means response in the unintended direction; inactive means score below 0.9.

In the case of `CCc1cccc(C)c1N(C(=O)CCl)C(C)COC` (centres undefined), the call in assay [1], in [2], in assay [3], in assay [4], in [5] and in assay [6] was inactive. Also, the compound was called inactive in assay [7], in assay [8] and in [9].

With `C[N+]1(C)CCCCC1`, the result in [1], in [2], in assay [3], in assay [4], in [5] and in [6] was inactive. Moreover, the compound was called inactive in assay [7], in [8] and in assay [9].

Consider `CCCCSP(=O)(SCCCC)SCCCC`, for which the outcome in assay [1], in assay [2], in assay [3], in [4], in assay [5] and in assay [6] was inactive. For the same compound, the call in [7], in [8] and in [9] was inactive.

Consider `C=C(C)[C@H]1Cc2c(ccc3c2O[C@@H]2COc4cc(OC)c(OC)cc4[C@@H]2C3=O)O1`, for which the outcome in assay [1], in assay [2], in [3], in [5], in assay [6] and in assay [7] was inactive. Besides, the result in assay [8] and in assay [9] was inactive.

As to `CC1(C(=O)Nc2ccc(O)c(Cl)c2Cl)CCCCC1`, the outcome in assay [1], in assay [2], in assay [3], in assay [5], in [6] and in assay [7] was inactive. Besides, the outcome in [10], in assay [8] and in [9] was inactive.

Consider `O=c1ccc(=O)[nH][nH]1`, for which the compound was called inactive in assay [1], in [2], in [3], in assay [4], in assay [5] and in assay [6]. Besides, the call in [8] and in assay [9] was inactive.

Take `CCC(=O)Nc1ccc(Cl)c(Cl)c1`: the compound was called inactive in assay [1], in assay [2], in assay [3], in assay [4], in assay [5] and in assay [6]. For the same compound, the outcome in [7], in assay [8] and in assay [9] was inactive.

On to `CCC(CC)Nc1c([N+](=O)[O-])cc(C)c(C)c1[N+](=O)[O-]`, for which the outcome in assay [1], in assay [2], in assay [3], in [4], in assay [5] and in assay [6] was inactive. Further, the call in assay [7], in assay [8] and in assay [9] was inactive.

Turning to `CCC(=NOC/C=C/Cl)C1=C(O)CC(C2CCOCC2)CC1=O` (centres undefined), the result in [1], in assay [2], in assay [3], in [4], in assay [5] and in assay [6] was inactive. In addition, the call in assay [7], in [8] and in assay [9] was inactive.

As for `CCCOCC(=Nc1ccc(Cl)cc1C(F)(F)F)n1ccnc1`, the compound was called inactive in assay [1], in assay [2], in [3], in [4], in assay [5] and in [6]. For the same compound, the call in assay [8] and in [9] was inactive.

Regarding `CCOP(=O)(OCC)Oc1cc(C)nc(C(C)C)n1`, the outcome in assay [1], in assay [2], in assay [3], in assay [4], in assay [5] and in [6] was inactive. In addition, the compound was classed as inactive in assay [7], in assay [8] and in [9].

For `CCOP(=O)(NC(C)C)Oc1ccc(SC)c(C)c1` (centres undefined), the results for the concentration at half-maximal activity (AC50) in [1] and in [2] were 25.6 µM (active) and 61.8 µM (active), respectively. For the same compound, the outcome in assay [3], in [5], in assay [6], in assay [7], in [8] and in [9] was inactive.

Regarding `CCCCN(CC)c1c([N+](=O)[O-])cc(C(F)(F)F)cc1[N+](=O)[O-]`, the compound was classed as inactive in assay [1], in assay [2], in [5], in assay [7] and in assay [8].

With `S=C1NCCN1`, the compound was classed as inactive in assay [1], in [2], in assay [3], in assay [5], in assay [6] and in assay [8]. Moreover, the compound was classed as inactive in assay [9].

As to `CNC(=O)ON=C(C)SC`, the compound was called inactive in assay [1], in assay [2], in assay [5], in [6], in assay [7] and in assay [8]. Further, in assay [9], the compound was classed as inactive.

Regarding `CCOP(=S)(OCC)OC(Cl)C(Cl)(Cl)Cl` (centres undefined), the result in assay [1], in [2], in assay [3], in assay [5], in assay [6] and in [9] was inactive.

Regarding `C#CC(C)(C)NC(=O)c1cc(Cl)cc(Cl)c1`, the outcome in assay [1], in assay [3], in [5], in assay [6], in assay [7] and in assay [8] was inactive.

For the compound `CC(Oc1cccc(Cl)c1)C(=O)O` (centres undefined), the outcome in assay [1], in [2], in assay [3], in [5], in [6] and in [7] was inactive. The compound was classed as inactive in assay [8] and in [9].

Take `COc1cc(OC)nc(Sc2cccc(Cl)c2C(=O)O)n1`: the compound was classed as inactive in [1], in assay [2], in assay [5], in assay [6], in assay [7] and in assay [8]. For the same compound, the result in [9] was inactive.

Take `CC[C@H](C)[C@H]1O[C@]2(C=C[C@@H]1C)C[C@@H]1C[C@@H](C/C=C(\C)[C@@H](O[C@H]3C[C@H](OC)[C@@H](O[C@H]4C[C@H](OC)[C@@H](NC)[C@H](C)O4)[C@H](C)O3)[C@@H](C)/C=C/C=C3\CO[C@@H]4[C@H](O)C(C)=C[C@@H](C(=O)O1)[C@]34O)O2`: the result in assay [1], in [2], in assay [7], in assay [10], in assay [8] and in assay [9] was inactive.

Turning to `CN1COCN(Cc2cnc(Cl)s2)C1=N[N+](=O)[O-]`, the compound was classed as inactive in assay [1], in assay [2], in assay [6], in [7], in assay [8] and in [9].

As for `CN(C)NC(=O)CCC(=O)O`, the call in [1], in [2], in [3], in assay [5], in assay [6] and in assay [8] was inactive. In addition, the call in assay [9] was inactive.

As for `Nc1nc(N)nc(NC2CC2)n1`, the compound was called inactive in assay [3], in assay [5], in assay [6], in assay [7], in assay [8] and in assay [9].

As for `Cc1nn(-c2cc(NS(C)(=O)=O)c(Cl)cc2Cl)c(=O)n1C(F)F`, the outcome in [1], in assay [2], in assay [3], in assay [6], in assay [7] and in assay [8] was inactive. The result in assay [9] was inactive.

For `CCc1cnc(C2=NC(C)(C(C)C)C(=O)N2)c(C(=O)O)c1` (centres undefined), the result in assay [1], in assay [2], in [3], in assay [5], in assay [6] and in assay [7] was inactive. For the same compound, the compound was called inactive in [9].
